Experimental data as given in article PMC12820563, “FoxP3 forms a head-to-head dimer in vivo and stabilizes its multimerization on adjacent microsatellites”.
Whole data set: some 16,000 sequences, median “rpm ratio (pull-down/input)” near 0.94, cut for the highest 2% near 1.7. Shown is part of a subset that was picked to be rich in the highest values.

target: T1, MBP-FoxP1dN (Mus musculus, UniProt P58462 326-579); experiment: PD-seq (MBP pull-down with sequencing); 20 mM Tris-HCl pH 7.5, 100 mM NaCl, 1.5 mM MgCl2, 0.4 uM protein, 0.1 uM dsDNA library, 30 min, room temperature, amylose pull-down; high values mean tight binding; details: protein: recombinant; tags: His6-MBP; chain copies: 2; dsDNA, one strand shown
T1 sequence: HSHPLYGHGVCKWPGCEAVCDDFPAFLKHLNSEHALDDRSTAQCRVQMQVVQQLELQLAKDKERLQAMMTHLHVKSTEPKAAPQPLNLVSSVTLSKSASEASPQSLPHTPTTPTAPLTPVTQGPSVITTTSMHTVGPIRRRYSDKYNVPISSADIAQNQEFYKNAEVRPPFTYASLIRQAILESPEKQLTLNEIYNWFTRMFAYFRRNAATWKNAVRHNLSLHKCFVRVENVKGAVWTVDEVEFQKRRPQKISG
Outline: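 Protein and DNA were mixed at 0.4 µM and 0.1 µM and held for 30 min at room temperature in Tris pH 7.5 buffer with NaCl and MgCl2; the protein was a His6-MBP-tagged, N-terminally truncated mouse FoxP3 or FoxP1 fragment from E. coli, and the DNA a Klenow-filled double-stranded degenerate library. Amylose resin captured the complexes, which were washed three times. Binding is read as reads-per-million enrichment of pull-down versus input after Illumina sequencing, with replicates pooled.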

Row | Sequence | binding signal
1 | GATGATTGTTCTCCCAGCTGATGAATTGCATCATTCGAGTAAACAAATTTTCCTAATCTTTCTGTTCAAGCGCCATCTAC | 1.84 RPM ratio (pull-down/input)
2 | GATGATTGTTCTCCCAGCTGATGAATTATCGTCGTCGAGTAAACAAATTTTCCTAATCTTTCTGTTCAAGCGCCATCTAC | 0.884 RPM ratio (pull-down/input)
3 | GATGATTGTTCTCCCAGCTGATGAATTCCGCCGATCGAGTAAACAAATTTTCCTAATCTTTCTGTTCAAGCGCCATCTAC | 0.721 RPM ratio (pull-down/input)
4 | GATGATTGTTCTCCCAGCTGATGAATTAGCAGTCTCGAGTAAACAAATTTTCCTAATCTTTCTGTTCAAGCGCCATCTAC | 0.877 RPM ratio (pull-down/input)
5 | GATGATTGTTCTCCCAGCTGATGAATTCGAGTTATCGAGTAAACAAATTTTCCTAATCTTTCTGTTCAAGCGCCATCTAC | 0.96 RPM ratio (pull-down/input)
6 | GATGATTGTTCTCCCAGCTGATGAATTTAAGGACTCGAGTAAACAAATTTTCCTAATCTTTCTGTTCAAGCGCCATCTAC | 0.845 RPM ratio (pull-down/input)
7 | GATGATTGTTCTCCCAGCTGATGAATTATTGTTTTCGAGTAAACAAATTTTCCTAATCTTTCTGTTCAAGCGCCATCTAC | 2.83 RPM ratio (pull-down/input)
8 | GATGATTGTTCTCCCAGCTGATGAATTGTTTTCTTCGAGTAAACAAATTTTCCTAATCTTTCTGTTCAAGCGCCATCTAC | 2.03 RPM ratio (pull-down/input)
9 | GATGATTGTTCTCCCAGCTGATGAATTAAACTCCTCGAGTAAACAAATTTTCCTAATCTTTCTGTTCAAGCGCCATCTAC | 0.846 RPM ratio (pull-down/input)
10 | GATGATTGTTCTCCCAGCTGATGAATTGTTTCCTTCGAGTAAACAAATTTTCCTAATCTTTCTGTTCAAGCGCCATCTAC | 1.44 RPM ratio (pull-down/input)
11 | GATGATTGTTCTCCCAGCTGATGAATTAATGCCGTCGAGTAAACAAATTTTCCTAATCTTTCTGTTCAAGCGCCATCTAC | 1.11 RPM ratio (pull-down/input)
12 | GATGATTGTTCTCCCAGCTGATGAATTCAATTGATCGAGTAAACAAATTTTCCTAATCTTTCTGTTCAAGCGCCATCTAC | 1.02 RPM ratio (pull-down/input)
13 | GATGATTGTTCTCCCAGCTGATGAATTGGTGTTGTCGAGTAAACAAATTTTCCTAATCTTTCTGTTCAAGCGCCATCTAC | 2.78 RPM ratio (pull-down/input)
14 | GATGATTGTTCTCCCAGCTGATGAATTGACAATATCGAGTAAACAAATTTTCCTAATCTTTCTGTTCAAGCGCCATCTAC | 1.86 RPM ratio (pull-down/input)
15 | GATGATTGTTCTCCCAGCTGATGAATTCACAACATCGAGTAAACAAATTTTCCTAATCTTTCTGTTCAAGCGCCATCTAC | 2.11 RPM ratio (pull-down/input)
16 | GATGATTGTTCTCCCAGCTGATGAATTATCTTTCTCGAGTAAACAAATTTTCCTAATCTTTCTGTTCAAGCGCCATCTAC | 0.948 RPM ratio (pull-down/input)
17 | GATGATTGTTCTCCCAGCTGATGAATTGTGTGTTTCGAGTAAACAAATTTTCCTAATCTTTCTGTTCAAGCGCCATCTAC | 1.57 RPM ratio (pull-down/input)
18 | GATGATTGTTCTCCCAGCTGATGAATTGCTGCTGTCGAGTAAACAAATTTTCCTAATCTTTCTGTTCAAGCGCCATCTAC | 1.29 RPM ratio (pull-down/input)

Row | Sequence | binding signal
19 | GATGATTGTTCTCCCAGCTGATGAATTCGCCACTTCGAGTAAACAAATTTTCCTAATCTTTCTGTTCAAGCGCCATCTAC | 0.857 RPM ratio (pull-down/input)
20 | GATGATTGTTCTCCCAGCTGATGAATTTATTACCTCGAGTAAACAAATTTTCCTAATCTTTCTGTTCAAGCGCCATCTAC | 1.2 RPM ratio (pull-down/input)
21 | GATGATTGTTCTCCCAGCTGATGAATTCATGATGTCGAGTAAACAAATTTTCCTAATCTTTCTGTTCAAGCGCCATCTAC | 1.21 RPM ratio (pull-down/input)
22 | GATGATTGTTCTCCCAGCTGATGAATTGTCGCTGTCGAGTAAACAAATTTTCCTAATCTTTCTGTTCAAGCGCCATCTAC | 1.02 RPM ratio (pull-down/input)
23 | GATGATTGTTCTCCCAGCTGATGAATTGAATTGATCGAGTAAACAAATTTTCCTAATCTTTCTGTTCAAGCGCCATCTAC | 0.941 RPM ratio (pull-down/input)
24 | GATGATTGTTCTCCCAGCTGATGAATTGTTGAATTCGAGTAAACAAATTTTCCTAATCTTTCTGTTCAAGCGCCATCTAC | 1.15 RPM ratio (pull-down/input)
25 | GATGATTGTTCTCCCAGCTGATGAATTTTTTGGGTCGAGTAAACAAATTTTCCTAATCTTTCTGTTCAAGCGCCATCTAC | 0.836 RPM ratio (pull-down/input)
26 | GATGATTGTTCTCCCAGCTGATGAATTAAATTTGTCGAGTAAACAAATTTTCCTAATCTTTCTGTTCAAGCGCCATCTAC | 1.06 RPM ratio (pull-down/input)
27 | GATGATTGTTCTCCCAGCTGATGAATTCTTTTCATCGAGTAAACAAATTTTCCTAATCTTTCTGTTCAAGCGCCATCTAC | 1.07 RPM ratio (pull-down/input)
28 | GATGATTGTTCTCCCAGCTGATGAATTCAATGCGTCGAGTAAACAAATTTTCCTAATCTTTCTGTTCAAGCGCCATCTAC | 1.05 RPM ratio (pull-down/input)
29 | GATGATTGTTCTCCCAGCTGATGAATTTTGTTTCTCGAGTAAACAAATTTTCCTAATCTTTCTGTTCAAGCGCCATCTAC | 1.71 RPM ratio (pull-down/input)
30 | GATGATTGTTCTCCCAGCTGATGAATTGTTCCTGTCGAGTAAACAAATTTTCCTAATCTTTCTGTTCAAGCGCCATCTAC | 0.999 RPM ratio (pull-down/input)
31 | GATGATTGTTCTCCCAGCTGATGAATTACTAAGGTCGAGTAAACAAATTTTCCTAATCTTTCTGTTCAAGCGCCATCTAC | 1.03 RPM ratio (pull-down/input)
32 | GATGATTGTTCTCCCAGCTGATGAATTTTATGACTCGAGTAAACAAATTTTCCTAATCTTTCTGTTCAAGCGCCATCTAC | 0.916 RPM ratio (pull-down/input)
33 | GATGATTGTTCTCCCAGCTGATGAATTGCTGTTGTCGAGTAAACAAATTTTCCTAATCTTTCTGTTCAAGCGCCATCTAC | 2.5 RPM ratio (pull-down/input)
34 | GATGATTGTTCTCCCAGCTGATGAATTTTTGACGTCGAGTAAACAAATTTTCCTAATCTTTCTGTTCAAGCGCCATCTAC | 0.91 RPM ratio (pull-down/input)
35 | GATGATTGTTCTCCCAGCTGATGAATTGGCTATGTCGAGTAAACAAATTTTCCTAATCTTTCTGTTCAAGCGCCATCTAC | 0.854 RPM ratio (pull-down/input)
